B1: d4r2_design_ppi_226_dldesign_0_cycle0_af2pred (protein)
chain: SELEEEAKKVAEEARELAKEAEEAAEKILKEKNNLKEAGTLYAQSAQAKQAAEAVELNPEKAEEARERLKKAKERMKEAVKKAE
B2: d4r3_design_ppi_205_dldesign_0_cycle0_af2pred (protein)
chain: SKEEKVKEYLEKAKEALEKMKETAADATAMNANYTEAKYYADKAAKESEEFKEEAEKLKEEAKKAYKEAAAKYAAAKAAAA
B3: d4r3_design_ppi_53_dldesign_0_cycle1_af2pred (protein)
chain: MDPEVTKKKEAEVEAAGDVKLEGIKYLEEAKKLAKEDKEKGRKLLEEAAKEFKERAKEYEKEGKKIAARYAKEEAKKLEELAKEL
B4: d4r2_design_ppi_363_dldesign_0_cycle0_af2pred (protein)
chain: SLEEAKKSQEELQKKSTEKWLETQIKEAEKKAKEFKSLGEEAKKKAEEILKEVEKAKASTPEEGLEHAAKAAKIIEEAEKKL
B5: d4r3_design_ppi_225_dldesign_0_cycle0_af2pred (protein)
chain: AEDAALAKQAAAKLAEARQKANEALQYAKNGNVEEAKKSLEEAKAALAEAKALAAKASPETQAKAQKALDGVEKRIAEAEKAIKEK
B6: d4r2_design_ppi_407_dldesign_0_cycle1_af2pred (protein)
chain: SEEAKIKAKQYTSSLFTKAYLKASPETAPKIEEALEKAFEAIDKSFDEAIAVMKELAELPEAKEEAEKAEKFVAEQKK
B7: d4r2_design_ppi_271_dldesign_0_cycle0_af2pred (protein)
chain: MTKEELEKLKKEVEEAEKLAQEVLKIDKESGEEILKLVTKAKGYAEFAEDALELGSQKAAESFAKKAKEYVKKAEKLAKETLAKAA
B8: d4r2_design_ppi_295_dldesign_0_cycle1_af2pred (protein)
chain: MAEEAAKAVKNRAERLAKEFPEAAPVMKAVAEEAKKKLEEAKGKSPTEIANVAQDYQAEATAKYAEVKRETEKKLAA
B9: d4r2_design_ppi_190_dldesign_0_cycle1_af2pred (protein)
chain: MEVEKTAKEAVEAVKAKSPKAAPKMEEAKKAAIEAAKLGKKEEALELLTKAKKAAEAGNVAEAIAYANEAIWLGEKLKK
B10: d4r2_design_ppi_432_dldesign_0_cycle1_af2pred (protein)
chain: EEEEKKKAEEEAKKVAELALKDPEAGAKAAKEMLPWSAEGLEALAKALAEAAKKAAKEDPEKAEKIKKVYNDAASAALRAEAKEERKA
B11: d4r2_design_ppi_378_dldesign_0_cycle0_af2pred (protein)
chain: MEEERQKKAEEELKKAKEAVEEGIKYAKEGNIMEANAKLSEARVHAEKAKKLDPETGKEIEKLVEEARKKIKEIAEK
B12: d4r3_design_ppi_239_dldesign_0_cycle0_af2pred (protein)
chain: EEKAKEAEKKSKEYREKARELAEDVRNPELGRERAREEGKKTEEEIEAWLAEKAKEAQELRQESAEYDAKAIILK
B13: d4r3_design_ppi_139_dldesign_0_cycle1_af2pred (protein)
chain: SMMDEVAKKREKKLIEESTAAAKAALAEAKAIAAGADTPENRAARAAAAEKAIANARIAGGALGKEEGEKLVSEVEAAVKA
B14: d4r2_design_ppi_363_dldesign_0_cycle1_af2pred (protein)
chain: GLAEAEKKQKELEEKSTKEYIEKVIKESKKKAKELKKKGEEAKKYAEKIEAEVEKAEKATLDEAIEYTSKARKLVEEAEKKL
B15: d4r3_design_ppi_27_dldesign_0_cycle1_af2pred (protein)
chain: AEEKAKRMEKKAKEIAEEAKELKKNAPKLDPEEAEKKARLLLGRAEGLLEQAKFGGLPEKVEKAAKEAVKAAKEALKVAKELKEK
B16: d4r2_design_ppi_327_dldesign_0_cycle0_af2pred (protein)
chain: SQEVIQAKGKIQAAKEQAEAMKEAIEKKPKSPEELERALERLKRLEEEAKEAAKKAGEEVKEEYEEAKKAIEEAKKAAEENRK
B17: d4r3_design_ppi_32_dldesign_0_cycle1_af2pred (protein)
chain: AEEKAKEAKELAEKAKKTAKEAKELGDEEAAKLAEEGAKDAEEASKIFESGASPAEQADAMAKYRSGKAYNDLAEKRIKEKKK
B18: d4r3_design_ppi_225_dldesign_0_cycle1_af2pred (protein)
chain: AADAALAAAAAEELAKARSLATEALLYAKKGKVEEAKKLLEEAEKALKKAEELAAAASPEVQARAKKAIEGVKKKIEEAKKAIKEK
B19: d4r3_design_ppi_107_dldesign_0_cycle1_af2pred (protein)
chain: SAAAKEAAEKQEGRFEADLYEVKAKNAAEKYKDDKKKQAEVLEKIAEEAKKKAKEASPVIAKGYKEGAKVAEKLAKEAKKEA
B20: d4r2_design_ppi_226_dldesign_0_cycle1_af2pred (protein)
chain: MELEKKAKEVAKEAKEKAEEAEKAAEEILKKKKAIKEAGTLYSASERFKQVAEAAELDPSKAEEGRKVMERLKERAEKAVKEAE
B21: d4r2_design_ppi_335_dldesign_0_cycle1_af2pred (protein)
chain: GAVTEALDKVLELSEKAIELAEKALKAAKEDKEEAKKYLEKAREKVKEAEKLAKESGSKAGKSIARNTKEYVEKKEKEIKEII
B22: d4r3_design_ppi_140_dldesign_0_cycle0_af2pred (protein)
chain: ATEEQKLKAEAAALGGLYVFSPEGGKRRLERIKEELEEEAERYKEENPEKGPEYEKELREKFETLKELMEKEAAEIKA
B23: d4r3_design_ppi_205_dldesign_0_cycle1_af2pred (protein)
chain: DLDAKAQALLDQAKEALAQMQATAADTVAYLSQATDAKYYARKAAKLDPKFKPQADALIAQLDAALAAAKAAYQAAKAAAA
B24: d4r2_design_ppi_419_dldesign_0_cycle0_af2pred (protein)
chain: DEEKEELKKKIEEAKKKVEEAKKLAEKTSEEVKKLTKEAETEIALAEGYLDNGAAIELAKKKAEEGLKLADEALKLAEKILKEKE
B25: d4r2_design_ppi_460_dldesign_0_cycle0_af2pred (protein)
chain: EELKKLTEEALKKAEEAEKKAKELIKEGKTTPLVKKALEAAEKAEAASISPERALEYAKKAEELYKKAIEEIK
B26: d4r2_design_ppi_339_dldesign_0_cycle1_af2pred (protein)
chain: GESTEKAKKIYEEIKKKAEEYKKKAKEAAELLVEKGEEGGKKLKEIEEEAAKELPEVSFQVKAYINTLKEEAEKRRKEKEA
B27: d4r2_design_ppi_171_dldesign_0_cycle1_af2pred (protein)
chain: ANEAEAEKYYAEGEQKMILGDTAYEMGKKKGPIFYKIAAEEYKEAAELYKEAAKLASPEKAKEYKEKAKEAEEKSKEAKKKGEE
B28: d4r2_design_ppi_432_dldesign_0_cycle0_af2pred (protein)
chain: AEEELKEAERKAKEVAKLAMEDPEAGAKEAEKMSEGSAEALEALAKELKKAAKEAEKEDKEKAEKIKKIYNKAAAAALRAEALADNAA
B29: d4r3_design_ppi_43_dldesign_0_cycle1_af2pred (protein)
chain: SLIEEMKKELEELVKKAEAASPAEAPWYAQEARSYGKYYSEKVEKEGNPEEAKKAKEIAEKLSEEARKIAEKKR
B30: d4r2_design_ppi_335_dldesign_0_cycle0_af2pred (protein)
chain: SKVTEDQDKIIELSNKAVEKAEKALEAAKKDKEEAKKYLEEAEKLVEEAEKLAKESGSKAGRAIARNTKEYLEKKKKEIEELL
B31: d4r2_design_ppi_327_dldesign_0_cycle1_af2pred (protein)
chain: DETVIQAKATIESAKERAEHIKKAIKEKPKTKEELKKAKKILEELEKKAEEAYKKAGEAVKEEYEKAKKAIKEAKKEAEKNLK
B32: d4r3_design_ppi_39_dldesign_0_cycle0_af2pred (protein)
chain: DYEKKLKEEMEKYKKEAEKAAADPGAMYQKVLEGKAAADGIVNIAKEEAEEKGDEELKKKAEEAKKKAEEAIKEMKAKADAAAAA
B33: d4r3_design_ppi_187_dldesign_0_cycle1_af2pred (protein)
chain: SEEKEEGEIYVKHAKLAIEAGKEEKEAGDYKSAIALAKTAIKEAKRAIENPDEEAKKKGKEKLKEAEKALEEIEKALKEAEEK
B34: d4r2_design_ppi_310_dldesign_0_cycle1_af2pred (protein)
chain: AVEKALKIIEETEKEAKEAFEKNPETGLAIAKATYRTAEHLGSKLNKEDAEKLKKKGKEYLEEFEKRYKEKKKELEE
B35: d4r2_design_ppi_319_dldesign_0_cycle0_af2pred (protein)
chain: EEEEKESERLAEEARRAAEEARRRIREAAERSAEAAREALEEARRRMEELIKEAKKHKKAYAVAAGEAERVLHFGEAALARREAAE
B36: d4r2_design_ppi_477_dldesign_0_cycle0_af2pred (protein)
chain: EEEKKEKLKKERHELASELARLASLADALGDKELAEKAEKAMELLALDPEKGKEAAKEVKEAAKKRLAAAKAAAA
B37: d4r3_design_ppi_206_dldesign_0_cycle1_af2pred (protein)
chain: SPEERELAARAQEEAALAKGMKIVVKNNPKSEKAIKDAEETAKEALEAAERIEKLENPTPEAKAAAERARKEAEELLKEVKKAK
B38: d4r2_design_ppi_407_dldesign_0_cycle0_af2pred (protein)
chain: MEEKKNKAKQFAFSEFMKAAAAAPPELRPKIEEAMDKTLEALDESFDKAIKVAEEVAKLPIAKKYAEKAKKFIEEQKK

These binders were tested against VTCN1, Q7Z7D3.
VTCN1, Q7Z7D3, sequence (Q7Z7D3 whole entry): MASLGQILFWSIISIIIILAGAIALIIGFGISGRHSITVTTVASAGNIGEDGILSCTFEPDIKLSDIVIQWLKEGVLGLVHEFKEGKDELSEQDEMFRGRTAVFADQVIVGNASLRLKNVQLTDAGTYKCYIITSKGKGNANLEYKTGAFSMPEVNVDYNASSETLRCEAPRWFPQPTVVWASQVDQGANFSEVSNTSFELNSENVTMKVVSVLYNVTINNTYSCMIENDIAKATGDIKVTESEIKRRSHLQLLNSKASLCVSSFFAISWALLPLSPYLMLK

Binding in a display sort, inactive:
B1 not found, B2 not found, B3 not found, B4 not found, B5 not found, B6 not found, B7 not found, B8 not found, B9 not found, B10 not found, B11 not found, B12 not found, B13 not found, B14 not found, B15 not found, B16 not found, B17 not found, B18 not found, B19 not found, B20 not found, B21 not found, B22 not found, B23 not found, B24 not found, B25 not found, B26 not found, B27 not found, B28 not found, B29 not found, B30 not found, B31 not found, B32 not found, B33 not found, B34 not found, B35 not found, B36 not found, B37 not found, B38 not found

— paper PMC13494018
